Assay results as given in PubChem BioAssay (Tox21).
Where “and” joins values, the source holds several entries; their conditions need not be identical. Identical values can stand only once. Results filed as inconclusive are left out. Entries that show only a call come without a potency. The source holds several records for some structures; these can differ, active in one and inactive in another. Calls of active or inactive are those of the source. Unless noted, the call rests on the fitted dose curve.

Columns and labels:
[1] = Nuclear factor erythroid 2-related factor 2/antioxidant responsive element (Nrf2/ARE) small molecule agonists: qHTS cell viability counter screen in human keratinocytes (AID 1919968; active means well fitted curve in the direction sought with a large enough effect in the repeat runs; an effect the other way counts as inactive or inconclusive; further: nearly all actives have a fitted effect of over 55% in size; further: potency means the concentration at half of the fitted maximal effect)
How it was run: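 Seed 1,500 KeratinoSens cells per well, then incubate 5 h at 37 C/5% CO2. Add compounds in DMSO and incubate 23 h. Add CellTiter-Fluor, wait 1 h and read fluorescence.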

[2] = Nuclear factor erythroid 2-related factor 2/antioxidant responsive element (Nrf2/ARE) small molecule agonists: luciferase reporter gene qHTS assay in human keratinocytes (AID 1919969); further: nearly all actives have a fitted effect of over 35% in size; further: potency means the concentration at half of the fitted maximal effect
[3] = target: Gonadotropin-releasing hormone receptor (Homo sapiens) (UniProt P30968); experiment: Human gonadotropin-releasing hormone receptor (GnRHR) small molecule agonists, calcium flux assay in GnRHR-HEK293 cells (AID 1920063); further: nearly all actives have a fitted effect of over 35% in size; further: potency means the concentration at half of the fitted maximal effect
How it was run: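 Cells: HEK293 stably expressing human GnRHR. Steps: overnight (18 h) culture, 1 h calcium dye loading at 37 C, compound addition, kinetic fluorescence read at 480/540 nm. Each compound tested at 15 concentrations in triplicate.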

[4] = target: KiSS-1 receptor (Homo sapiens) (UniProt Q969F8); experiment: Human kisspeptin (KISS1R) small molecule agonists, calcium flux assay in KISS1R-HEK293 cells (AID 1920064; active means well fitted curve in the direction sought with a large enough effect in the repeat runs; an effect the other way counts as inactive or inconclusive)
How it was run: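 Cells plated and incubated 18 h; dye added, 1 h at 37 C; compounds in DMSO pinned in; signal read at 480/540 nm every second for 3 min. Each compound tested at 15 concentrations in triplicate.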

[5] = G protein-coupled receptor (GPCR) small molecule agonists, calcium flux assay: HEK293 wild type cell line counter screen (AID 1920065)
How it was run: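 Counter-screen of the Tox21 10K library for non-specific calcium release: dye-loaded cells received compounds in DMSO and were monitored by kinetic fluorescence (480/540 nm, 3 min). Fifteen concentrations, run in triplicate.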

[6] = p53 small molecule agonists, cell-based qHTS assay with human liver microsomes (AID 1963577);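 further: p53 response element beta-lactamase reporter cells with liver microsomes plus NADPH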
How it was run: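 In this qHTS, p53 response-element beta-lactamase cells receive test compound together with a microsome/NADPH activating system (0.5 mg/mL final each) and are incubated 16 h at 37 C before LiveBLAzer fluorescence detection.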

[7] = p53 small molecule agonists, cell-based qHTS assay with rat liver microsomes (AID 1963578)
How it was run: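 Agonist mode in p53RE-bla reporter cells, with compounds co-incubated 16 h at 37 C alongside 0.5 mg/mL rat liver microsomes and 0.5 mg/mL NADPH (final), followed by a 2 h LiveBLAzer detection step.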

[8] = p53 small molecule agonists, cell-based qHTS assay with human liver microsomes: qHTS cell viability counter screen (AID 1963579); further: nearly all actives have a fitted effect of over 45% in size
How it was run: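 Metabolically activated exposure: compounds, human liver microsomes and NADPH (0.5 mg/mL final apiece) were added to p53RE-bla cells seeded 5 h earlier, left 16 h at 37 C, and then assessed for viability by CellTiter-Glo luminescence.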

[9] = p53 small molecule agonists, cell-based qHTS assay with rat liver microsomes: qHTS cell viability counter screen (AID 1963580); further: nearly all actives have a fitted effect of over 45% in size; further: potency means the concentration at half of the fitted maximal effect
How it was run: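 p53RE-bla HCT-116 cells (4,000/well) rested 5 h at 37 C, then given Tox21 compounds in DMSO with rat liver microsomes (0.5 mg/mL final) plus NADPH (0.5 mg/mL final) for 16 h at 37 C. Viability read by CellTiter-Glo luminescence after 30 min at room temperature.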

[10] = p53 small molecule agonists, cell-based qHTS assay (AID 1963582; active means well fitted activation curve with a large enough effect in the signal ratio in the repeat runs, not every such curve was filed as active; the % refers to the signal ratio)
How it was run: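 Quantitative HTS in p53RE-bla cells: after a 5 h settling period, compounds delivered in DMSO were left on cells for 16 h at 37 C, and reporter induction was measured as fluorescence following 2 h substrate loading.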

[11] = target: 5-hydroxytryptamine receptor 2A (Homo sapiens) (UniProt P28223); experiment: 5-hydroxytryptamine receptor 2A (HTR2A) small molecule agonists, cell-based qHTS assay (AID 1963587); further: nearly all actives have a fitted effect of over 30% in size
How it was run: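 HTR2A-CHO cells, plated 18 h at 37 C/5% CO2, dye-loaded 1 h at 37 C; compounds in DMSO added by pin tool (agonist mode). Intracellular calcium flux read as kinetic fluorescence on FDSS over 2 min at 1 s intervals.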

[12] = target: Muscarinic acetylcholine receptor M1 (Homo sapiens) (UniProt P11229); experiment: Cholinergic receptor muscarinic 1 (CHRM1) small molecule antagonists, cell-based qHTS assay (AID 1963588); further: nearly all actives have a fitted effect of over 40% in size
How it was run: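 CHRM1-CHO calcium-flux assay, antagonist mode. Cells were seeded 18 h, dye-loaded 1 h at 37 C and given compound for 5 min at RT, then acetylcholine was added at 50nM. FDSS fluorescence was read 3 min; 15 concentrations, three runs.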

[13] = target: Muscarinic acetylcholine receptor M1 (Homo sapiens) (UniProt P11229); experiment: Cholinergic receptor muscarinic 1 (CHRM1) small molecule agonists, cell-based qHTS assay (AID 1963589); further: nearly all actives have a fitted effect of over 35% in size
How it was run: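 Agonist-mode qHTS in CHO cells stably carrying human muscarinic M1. Intracellular calcium is tracked by fluorescence every second after compound transfer; each compound runs at 15 concentrations in three independent runs.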

[14] = cAMP Responsive Elements (CRE) small molecule agonists, cell-based qHTS assay (AID 1963590)
How it was run: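 Agonist mode qHTS in CRE-bla HEK 293T cells: compounds dosed from DMSO for 3 h at 37 C/5% CO2, followed by LiveBLAzer B/G FRET substrate for 2 h at room temperature.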

[15] = cAMP Responsive Elements (CRE) small molecule antagonists, cell-based qHTS assay (AID 1963591; active means well fitted inhibition curve with a large enough effect in the signal ratio in the repeat runs, not every such curve was filed as active; the % refers to the signal ratio)
How it was run: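 Antagonist mode: test compounds are co-incubated with the adenylyl cyclase activator NKH477 (0.25 uM final) on CRE-bla HEK293T cells for 3 h at 37 °C, followed by LiveBLAzer substrate loading.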

[16] = target: Beta-2 adrenergic receptor (Homo sapiens) (UniProt P07550); experiment: Adrenergic beta2 receptor (ADRB2) small molecule antagonists, cell-based qHTS assay (AID 1963592); further: series mostly up to about 92 µM; nearly all actives have a fitted effect of over 50% in size
How it was run: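 Cells (CHO, stable ADRB2 overexpression) incubated 18-20hr at 37C; compounds added from DMSO; agonist mix (1nM isoproterenol, 100uM IBMX, 25uM Ro-20-1724) added; 0.5hr RT; d2-cAMP and anti-cAMP-cryptate added; 1hr RT; 665/615 nm read.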

[17] = target: Beta-2 adrenergic receptor (Homo sapiens) (UniProt P07550); experiment: Adrenergic beta2 receptor (ADRB2) small molecule agonists, cell-based qHTS assay (AID 1963593);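 further: CHO cells stably overexpressing human ADRB2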
How it was run: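 CHO cells stably over-expressing ADRB2 were plated overnight at 37C, then dosed with compounds plus a stimulation mix containing 100uM IBMX and 25uM Ro-20-1724 for 0.5hr at room temperature. cAMP was measured by HTRF competition, 1hr.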

[18] = p53 small molecule agonists, cell-based qHTS assay: qHTS cell viability counter screen (AID 1963581); further: nearly all actives have a fitted effect of over 45% in size
How it was run: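 Cells: HCT-116 with p53 response element-driven beta-lactamase. Treatment: 16 h, 37 C, compounds in DMSO. Read: CellTiter-Glo luminescence after 30 min RT.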

[19] = target: D(2) dopamine receptor (Homo sapiens) (UniProt P14416); experiment: Dopamine D2 receptor (DRD2) small molecule agonists, cell-based qHTS assay (AID 1963594); further: nearly all actives have a fitted effect of over 35% in size
How it was run: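 HEK293 cells stably expressing DRD2 were cultured 24 h at 37 C, then given Ro20-1724 (0.1 mM final) and compounds for 10 min at room temperature. NKH477 (200nM) was then added for 30 min. cAMP was read by HTRF.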

[20] = target: D(2) dopamine receptor (Homo sapiens) (UniProt P14416); experiment: Dopamine D2 receptor (DRD2) small molecule antagonists, cell-based qHTS assay (AID 1963595; active means well fitted inhibition curve with a large enough effect in the signal ratio in the repeat runs, with a control signal flat; the % refers to the signal ratio)
How it was run: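 HEK293 cells stably expressing DRD2, preincubated with 0.1 mM Ro20-1724 and compounds 10 min, were stimulated with 200 nM NKH477 plus 12 nM quinpirole for 30 min at room temperature; cAMP measured by HTRF (665/620 nm).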

Chain of Gonadotropin-releasing hormone receptor (Homo sapiens) (P30968 whole entry, looked up): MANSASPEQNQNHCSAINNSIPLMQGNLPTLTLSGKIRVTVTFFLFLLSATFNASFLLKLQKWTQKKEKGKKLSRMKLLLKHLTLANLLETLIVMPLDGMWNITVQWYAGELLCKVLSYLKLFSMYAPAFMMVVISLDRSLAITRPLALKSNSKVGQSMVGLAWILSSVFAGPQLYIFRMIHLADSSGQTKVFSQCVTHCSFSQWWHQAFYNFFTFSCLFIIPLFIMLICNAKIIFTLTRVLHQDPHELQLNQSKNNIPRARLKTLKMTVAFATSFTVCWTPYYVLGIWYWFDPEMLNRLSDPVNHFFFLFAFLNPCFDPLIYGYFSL
Chain of Muscarinic acetylcholine receptor M1 (Homo sapiens) (P11229 whole entry, looked up): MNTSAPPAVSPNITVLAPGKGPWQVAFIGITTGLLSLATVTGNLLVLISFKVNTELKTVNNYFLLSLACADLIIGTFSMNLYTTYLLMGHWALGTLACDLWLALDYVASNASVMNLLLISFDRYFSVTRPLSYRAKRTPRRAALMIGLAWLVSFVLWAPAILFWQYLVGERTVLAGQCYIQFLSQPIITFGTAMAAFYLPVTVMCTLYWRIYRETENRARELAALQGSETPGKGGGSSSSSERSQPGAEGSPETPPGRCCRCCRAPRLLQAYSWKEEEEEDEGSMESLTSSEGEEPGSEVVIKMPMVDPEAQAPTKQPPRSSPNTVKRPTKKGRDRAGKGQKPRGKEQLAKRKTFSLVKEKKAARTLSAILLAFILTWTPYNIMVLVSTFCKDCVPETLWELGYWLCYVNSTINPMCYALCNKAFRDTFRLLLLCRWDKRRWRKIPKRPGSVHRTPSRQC
Chain of KiSS-1 receptor (Homo sapiens) (Q969F8 whole entry, looked up): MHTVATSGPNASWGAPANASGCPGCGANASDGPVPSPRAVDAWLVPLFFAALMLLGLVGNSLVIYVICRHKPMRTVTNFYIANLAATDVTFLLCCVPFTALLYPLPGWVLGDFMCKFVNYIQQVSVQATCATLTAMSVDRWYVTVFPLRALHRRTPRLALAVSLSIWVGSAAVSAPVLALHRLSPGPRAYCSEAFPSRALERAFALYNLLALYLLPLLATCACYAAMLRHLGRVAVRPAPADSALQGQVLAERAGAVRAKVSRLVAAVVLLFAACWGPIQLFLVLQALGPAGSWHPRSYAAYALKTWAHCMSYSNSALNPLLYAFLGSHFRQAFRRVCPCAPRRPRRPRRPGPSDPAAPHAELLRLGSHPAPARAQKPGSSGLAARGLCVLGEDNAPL
Chain of Beta-2 adrenergic receptor (Homo sapiens) (P07550 whole entry, looked up): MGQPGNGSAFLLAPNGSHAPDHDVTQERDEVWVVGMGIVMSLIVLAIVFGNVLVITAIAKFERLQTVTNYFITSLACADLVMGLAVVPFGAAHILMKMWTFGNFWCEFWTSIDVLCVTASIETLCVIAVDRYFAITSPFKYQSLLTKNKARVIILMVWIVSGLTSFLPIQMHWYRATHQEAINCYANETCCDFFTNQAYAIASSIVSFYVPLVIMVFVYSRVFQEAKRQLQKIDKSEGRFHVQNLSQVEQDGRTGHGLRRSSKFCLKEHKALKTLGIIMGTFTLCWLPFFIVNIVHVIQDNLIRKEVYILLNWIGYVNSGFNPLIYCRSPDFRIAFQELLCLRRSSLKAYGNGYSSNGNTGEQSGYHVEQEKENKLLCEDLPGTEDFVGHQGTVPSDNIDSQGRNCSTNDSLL
Chain of D(2) dopamine receptor (Homo sapiens) (P14416 whole entry, looked up): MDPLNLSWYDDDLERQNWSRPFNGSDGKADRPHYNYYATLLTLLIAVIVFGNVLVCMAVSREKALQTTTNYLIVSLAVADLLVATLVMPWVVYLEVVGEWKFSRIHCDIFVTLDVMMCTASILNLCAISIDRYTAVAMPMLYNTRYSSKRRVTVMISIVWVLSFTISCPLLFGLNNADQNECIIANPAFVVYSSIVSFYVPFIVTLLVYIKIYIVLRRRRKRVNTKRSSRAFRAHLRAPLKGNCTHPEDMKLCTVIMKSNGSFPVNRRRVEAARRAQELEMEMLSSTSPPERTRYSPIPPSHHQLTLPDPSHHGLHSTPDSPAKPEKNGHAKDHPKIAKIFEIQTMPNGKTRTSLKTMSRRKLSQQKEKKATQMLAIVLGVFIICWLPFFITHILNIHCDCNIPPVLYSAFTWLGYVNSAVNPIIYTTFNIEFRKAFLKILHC
Chain of 5-hydroxytryptamine receptor 2A (Homo sapiens) (P28223 whole entry, looked up): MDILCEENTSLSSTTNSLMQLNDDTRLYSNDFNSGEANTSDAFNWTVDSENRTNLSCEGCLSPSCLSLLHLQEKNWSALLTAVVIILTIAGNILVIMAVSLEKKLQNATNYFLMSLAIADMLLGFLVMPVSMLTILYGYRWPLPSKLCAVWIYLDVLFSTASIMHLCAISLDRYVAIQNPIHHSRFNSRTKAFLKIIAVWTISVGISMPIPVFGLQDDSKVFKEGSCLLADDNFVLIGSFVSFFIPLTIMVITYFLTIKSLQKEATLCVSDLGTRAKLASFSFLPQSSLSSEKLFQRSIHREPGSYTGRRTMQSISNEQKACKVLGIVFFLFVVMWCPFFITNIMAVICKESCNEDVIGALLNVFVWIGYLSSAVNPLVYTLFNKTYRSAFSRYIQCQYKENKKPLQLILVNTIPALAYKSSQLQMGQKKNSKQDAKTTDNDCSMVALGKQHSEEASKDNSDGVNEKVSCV

SMILES	Potency [1]	Potency [2]	Potency [3]	Potency [4]	Potency [5]	Potency [6]	Potency [7]	Potency [8]	Potency [9]	Potency [10]	Potency [11]	Potency [12]	Potency [13]	Potency [14]	Potency [15]	Potency [16]	Potency [17]	Potency [18]	Potency [19]	Potency [20]
O=C(O)c1ccc(S(=O)(=O)N(Cl)Cl)cc1	inactive	inactive	inactive	inactive	inactive	inactive	inactive	inactive	inactive	inactive	inactive	inactive	inactive	inactive	inactive	inactive	inactive	–	–	–
CC1=CC(=O)CC(C)(C)C1	2.5 µM (active) and inactive	inactive	inactive	inactive	inactive	inactive	inactive	inactive	16.7 µM (active) and inactive	–	inactive	inactive	inactive	inactive	inactive	inactive	inactive	inactive	inactive	inactive
CCCCCCCCC/C=C/CC1CC(=O)OC1=O (centres undefined)	inactive	inactive	inactive	inactive	inactive	inactive	inactive	inactive	inactive	–	inactive	inactive	inactive	inactive	inactive	inactive	inactive	inactive	inactive	inactive
NC(=O)NO	inactive	inactive	inactive	inactive	inactive	inactive	inactive	inactive	inactive	–	–	–	–	inactive	inactive	inactive	inactive	inactive	inactive	inactive
NNC(=O)c1ccncc1	inactive	inactive	inactive	inactive	inactive	inactive	inactive	inactive	inactive	–	–	–	–	inactive	inactive	inactive	inactive	inactive	inactive	inactive
CC(C)OC(=O)COc1ccc(Cl)cc1Cl	inactive	inactive	inactive	inactive	inactive	inactive	inactive	inactive	–	inactive	inactive	–	inactive	–	–	inactive	–	inactive	inactive	inactive
CN(C)CCN(Cc1cccs1)c1ccccn1	inactive	inactive	inactive	inactive	inactive	inactive	inactive	inactive	inactive	inactive	–	–	–	inactive	inactive	inactive	inactive	–	–	inactive
C=CC(=O)OCCOCCOCCOCCOC(=O)C=C	61.4 µM (active) and 48.1 µM (active)	24.5 µM (active) and 27.1 µM (active)	inactive	inactive	inactive	inactive	inactive	inactive	inactive	inactive	inactive	inactive	inactive	–	–	inactive	–	–	inactive	inactive
O=C(CC(C(=O)OC1CCCCC1)S(=O)(=O)O)OC1CCCCC1 (centres undefined)	inactive	inactive	inactive	inactive	inactive	inactive	inactive	inactive	–	inactive	inactive	inactive	inactive	–	inactive	inactive	inactive	inactive	inactive	inactive
O=Cc1ccc(CO)o1	inactive	inactive	inactive	inactive	inactive	inactive	inactive	inactive	inactive	inactive	inactive	inactive	–	inactive	inactive	inactive	inactive	–	inactive	–
C[C@]12C[C@H](O)[C@H]3[C@@H](CCC4=CC(=O)CC[C@@]43C)[C@@H]1CC[C@@H]2C(=O)CO	inactive	inactive	inactive	inactive	inactive	inactive	inactive	inactive	inactive	inactive	inactive	inactive	inactive	–	–	inactive	inactive	–	inactive	–
CCCCCCOC(C)=O	inactive	inactive	inactive	inactive	inactive	inactive	inactive	inactive	inactive	inactive	inactive	inactive	inactive	inactive	inactive	inactive	–	–	inactive	inactive
CCc1nc(N)nc(N)c1-c1ccc(Cl)cc1	inactive	inactive	39.5 µM (active)	inactive	inactive	inactive	inactive	inactive	inactive	inactive	–	inactive	inactive	inactive	inactive	inactive	inactive	–	inactive	–
Cc1c(OCC(F)(F)F)ccnc1CS(=O)c1nc2ccccc2[nH]1 (centres undefined)	inactive	24.3 µM (active) and 33.5 µM (active)	inactive	inactive	inactive	inactive	inactive	inactive	inactive	inactive	–	–	–	inactive	inactive	–	inactive	–	inactive	inactive
C[C@H]1C[C@@H]2[C@H]([C@@H](O)C[C@@]3(C)[C@H]2CC[C@]3(O)C(=O)CO)[C@@]2(C)C=CC(=O)C=C12	inactive	inactive	inactive	inactive	inactive	inactive	inactive	inactive	inactive	inactive	–	–	–	inactive	–	inactive	inactive	–	inactive	inactive
